Screening results from PubChem BioAssay.
An excerpt weighted towards active compounds, which were near 2.3% of everything screened.
Mcl1 Bid PPI: Mcl-1/Bid interaction inhibition; inhibition, % at 21.7 µM; 0.97% of 220,000 active; TR-FRET Mcl-1/Bid-Dy647 peptide binding, 1536-well; Q07820;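 active means compounds that cut the binding signal by more than half at the single screening dose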;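 further: His-tagged Mcl-1 with europium anti-His antibody binding Bid BH3 peptide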
Bim-Mcl-1: human Bim-Mcl-1 interaction inhibition; Q07820; Bead-based flow cytometry, Bim peptide-Mcl-1 binding; inhibition, % at 10 µM; 0.1% of 190,000 active; AID 1009; in the data active means inhibition above about 40%
GLD-1 RNA inh: GLD-1-TGE RNA interaction inhibition (C. elegans); 0.44% of 320,000 active; AID 2280; purified GLD-1 + fluorescein TGE RNA, fluorescence polarization; Q17339; inhibition, % at 5.96 µM;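 active means percent inhibition above a per-plate cutoff, the plate mean of test compounds plus 3 SD, cut at about 30% in these data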
Target sequence (Q17339 whole entry, looked up): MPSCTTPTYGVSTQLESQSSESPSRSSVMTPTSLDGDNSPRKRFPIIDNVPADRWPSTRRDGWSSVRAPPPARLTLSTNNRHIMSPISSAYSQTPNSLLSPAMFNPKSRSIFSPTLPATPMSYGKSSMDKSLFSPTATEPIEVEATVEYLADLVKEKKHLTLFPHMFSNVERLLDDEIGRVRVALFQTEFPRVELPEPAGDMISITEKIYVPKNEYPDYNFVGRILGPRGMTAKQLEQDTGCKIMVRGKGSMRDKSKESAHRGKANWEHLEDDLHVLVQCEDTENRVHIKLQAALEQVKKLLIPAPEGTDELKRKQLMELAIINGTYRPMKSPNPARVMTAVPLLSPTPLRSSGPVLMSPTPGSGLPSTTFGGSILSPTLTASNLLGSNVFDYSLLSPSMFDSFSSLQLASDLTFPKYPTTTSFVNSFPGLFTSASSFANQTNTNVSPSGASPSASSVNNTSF
Mcl1 Noxa PPI: Mcl-1/Noxa interaction inhibition; Q07820; TR-FRET Mcl-1/Noxa peptide binding, 2 h; inhibition, % at 21.7 µM; 1.5% of 220,000 active;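 active means compounds that cut the protein-peptide binding signal by more than 50% relative to plate controls in a single-dose test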;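 further: His-tagged Mcl-1 with rhodamine Noxa BH3 peptide and terbium anti-His antibody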
MCL1-BIM inh: inhibitors of human MCL1 binding to BIM-BH3 peptide. GST-MCL1 / FITC-Bim-BH3 fluorescence polarization. 0.68% of 320,000 active. AID 2057. Q07820. inhibition, % at 10.9 µM;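 active means inhibition above the mean inhibition of all tested compounds plus 3 SD, set per campaign, cut at about 40% in these data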;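 further: higher means more loss of mP so more displacement of Bim peptide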
Bcl-xL primary: inhibitors of human Bcl-xL | Q07817 | GST-Bcl-xL / FITC-Bim BH3 peptide fluorescence polarization | inhibition, % at 10.9 µM | 0.7% of 320,000 active | AID 2129;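 active means inhibition above the mean of all tested compounds plus 3 SD, cutoff set per campaign, cut at about 30% in these data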;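 further: inhibitors lower millipolarization by displacing the labeled peptide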
Target sequence (Q07817 whole entry, looked up): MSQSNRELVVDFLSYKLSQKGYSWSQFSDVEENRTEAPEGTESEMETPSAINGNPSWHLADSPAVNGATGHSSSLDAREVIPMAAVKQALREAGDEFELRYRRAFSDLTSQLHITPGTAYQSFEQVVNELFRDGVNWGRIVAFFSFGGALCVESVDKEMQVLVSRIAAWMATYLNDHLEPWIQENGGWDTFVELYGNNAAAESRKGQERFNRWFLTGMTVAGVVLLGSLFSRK
Hits are given with their value.

O=C(N/C(=C/c1ccc(Br)cc1)C(=O)N1CCOCC1)c1ccco1 was read as GLD-1 RNA inh inactive, MCL1-BIM inh inactive and Bcl-xL primary inactive.
Screening CCOC(=O)C1CCCN(C(=O)Cn2sc3nc(C)cc(C)c3c2=O)C1 (stereo not drawn) returned Mcl1 Bid PPI inactive, Bim-Mcl-1 inactive, GLD-1 RNA inh inactive, Mcl1 Noxa PPI 57, MCL1-BIM inh inactive and Bcl-xL primary inactive.
For Clc1ccccc1-c1nc2ccccc2[nH]1 the results were Mcl1 Bid PPI 77, GLD-1 RNA inh inactive, Mcl1 Noxa PPI inactive, MCL1-BIM inh inactive and Bcl-xL primary inactive.
CSc1cccc(NC(=O)/C=C/c2cccc(Cl)c2)c1 was read as Mcl1 Bid PPI inactive, Bim-Mcl-1 inactive, GLD-1 RNA inh inactive, Mcl1 Noxa PPI inactive, MCL1-BIM inh inactive and Bcl-xL primary inactive.
`COc1cc(/C=C2\SC(=O)N(Cc3ccc(Cl)cc3)C2=O)cc([N+](=O)[O-])c1O` gave Mcl1 Bid PPI 90, Bim-Mcl-1 inactive and Mcl1 Noxa PPI 92.
Screening CC1=C(C(=O)N(C)C)C(c2ccc(N3CCOCC3)cc2)NC(=O)N1 (stereo not drawn) returned Mcl1 Bid PPI inactive, Bim-Mcl-1 inactive, GLD-1 RNA inh inactive, Mcl1 Noxa PPI inactive, MCL1-BIM inh inactive and Bcl-xL primary inactive.
`Cc1cccc(N(CC(=O)NC2CCCC2)C(=O)c2cc3cc4cccc(C)c4nc3s2)c1C` gave Mcl1 Bid PPI 67, Bim-Mcl-1 inactive, GLD-1 RNA inh inactive, Mcl1 Noxa PPI inactive, MCL1-BIM inh inactive and Bcl-xL primary inactive.
`CCC(SC1=Nc2ccccc2C2=NC(CC(C)C)C(=O)N12)C(=O)Nc1ccc2c(c1)OCO2` (stereo not drawn) gave Mcl1 Bid PPI inactive, Bim-Mcl-1 inactive, GLD-1 RNA inh inactive, Mcl1 Noxa PPI 62, MCL1-BIM inh inactive and Bcl-xL primary inactive.
For C=CCNC(=O)c1cccc2c1C(=O)c1ccc(N3CCCC3)cc1S2(=O)=O the results were GLD-1 RNA inh 43.
`CC1(OC(=O)C2CCCC2)C(=O)C=C2C=C(c3ccsc3)N(Cc3ccco3)C=C2C1=O` (stereo not drawn) gave Mcl1 Bid PPI inactive, GLD-1 RNA inh inactive, Mcl1 Noxa PPI inactive, MCL1-BIM inh inactive and Bcl-xL primary 34.0.
For Cc1ccc(/C=N/NC(=O)c2nnn(-c3nonc3N)c2C(C)C)s1 the results were GLD-1 RNA inh inactive, MCL1-BIM inh inactive and Bcl-xL primary inactive.
`CC(C)c1ccc(NS(=O)(=O)c2ccc(Cl)nc2)cc1` gave Mcl1 Bid PPI 54.7, Bim-Mcl-1 inactive, GLD-1 RNA inh inactive, Mcl1 Noxa PPI inactive, MCL1-BIM inh inactive and Bcl-xL primary inactive.
For CC(C)(C)OC(=O)NCCCC1=CC2=CC(=O)C(C)(O)C(=O)C2=CO1 (stereo not drawn) the results were GLD-1 RNA inh inactive, MCL1-BIM inh inactive and Bcl-xL primary 33.7.
Screening O=C(Nc1ccccc1)N1CCN(Cc2ccc3c(c2)OCO3)CC1 returned Mcl1 Bid PPI 58, Bim-Mcl-1 inactive, GLD-1 RNA inh inactive, Mcl1 Noxa PPI inactive, MCL1-BIM inh inactive and Bcl-xL primary inactive.
Screening CC1CCc2nn(CC(=O)Nc3ccc(F)cc3F)cc2C1 (stereo not drawn) returned Mcl1 Bid PPI inactive, Bim-Mcl-1 inactive, GLD-1 RNA inh inactive, Mcl1 Noxa PPI inactive, MCL1-BIM inh inactive and Bcl-xL primary inactive.
`CCN1C(=O)[C@H]2[C@@H](c3ccc(C)cc3)N3C(=O)N(c4ccccc4)C(=O)[C@@]3(Cc3ccccc3)[C@H]2C1=O` gave GLD-1 RNA inh inactive, MCL1-BIM inh inactive and Bcl-xL primary inactive.
Cc1cc(C)nc(NCC(O)COc2ccccc2C)n1 (stereo not drawn) was read as Mcl1 Bid PPI 100.7, Bim-Mcl-1 inactive, GLD-1 RNA inh inactive, Mcl1 Noxa PPI inactive, MCL1-BIM inh inactive and Bcl-xL primary inactive.
Cc1ccccc1N1CCN(C2CCCN(C(=O)c3cc[n+]([O-])cc3)C2)CC1 (stereo not drawn) was read as GLD-1 RNA inh inactive, MCL1-BIM inh inactive and Bcl-xL primary inactive.
`COc1cccc(NC(=O)C(OC(=O)c2cnc(C)cn2)c2ccccc2)c1` (stereo not drawn) gave GLD-1 RNA inh inactive, MCL1-BIM inh inactive and Bcl-xL primary inactive.
C=CC(=O)NCC1OCCc2ccccc21 (stereo not drawn) was read as Mcl1 Bid PPI inactive, Bim-Mcl-1 inactive, GLD-1 RNA inh inactive, Mcl1 Noxa PPI inactive, MCL1-BIM inh inactive and Bcl-xL primary inactive.
O=C(NCCN1CCN(C(=O)Nc2ccccc2)CC1)Nc1ccccc1 was read as Mcl1 Bid PPI inactive, Bim-Mcl-1 inactive, GLD-1 RNA inh inactive, Mcl1 Noxa PPI inactive, MCL1-BIM inh inactive and Bcl-xL primary 112.
For CCn1c(SCC(=O)N2CCCC2)nc2c1c(=O)n(C)c(=O)n2C the results were Mcl1 Bid PPI inactive, Bim-Mcl-1 inactive, GLD-1 RNA inh inactive, Mcl1 Noxa PPI inactive, MCL1-BIM inh inactive and Bcl-xL primary 52.
`C=CC[C@]12C[C@@H](OC)C(=O)C=C1O[C@@H](c1ccc(OC)c(OC)c1)[C@H]2C` gave GLD-1 RNA inh inactive, MCL1-BIM inh inactive and Bcl-xL primary inactive.
COc1cc(C(=O)NCC(=O)N/N=C/c2ccccn2)cc(OC)c1OC was read as Mcl1 Bid PPI 63.0, Bim-Mcl-1 inactive, GLD-1 RNA inh inactive, Mcl1 Noxa PPI inactive, MCL1-BIM inh inactive and Bcl-xL primary inactive.
For CN(C)c1ccc(NC(=O)c2ccc([N+](=O)[O-])cc2Cl)cc1 the results were Mcl1 Bid PPI inactive, Bim-Mcl-1 inactive, GLD-1 RNA inh inactive, Mcl1 Noxa PPI 74, MCL1-BIM inh inactive and Bcl-xL primary inactive.
COc1cc(NC(=O)CSc2nccc(C)n2)c(C(=O)O)cc1OC was read as Mcl1 Bid PPI inactive, Bim-Mcl-1 inactive, GLD-1 RNA inh inactive, Mcl1 Noxa PPI inactive, MCL1-BIM inh inactive and Bcl-xL primary inactive.
`CCN(CC(=O)Nc1cc(Cl)ccc1C)C(=O)C1CC(=O)N(Cc2ccccc2)C1` (stereo not drawn) gave GLD-1 RNA inh inactive, MCL1-BIM inh inactive and Bcl-xL primary inactive.
`CCOC(=O)C=C(C(=O)OCC)C(=O)OCC` gave Mcl1 Bid PPI inactive, Bim-Mcl-1 inactive and Mcl1 Noxa PPI inactive.
For COC(=O)CCC(=O)OC1(C)C(=O)C2=CN(CCN3CCOCC3)C(c3ccc(OC)cc3)=CC2=C(Br)C1=O (stereo not drawn) the results were Mcl1 Bid PPI inactive, GLD-1 RNA inh inactive, Mcl1 Noxa PPI inactive, MCL1-BIM inh inactive and Bcl-xL primary inactive.
For Cc1ccc(S(=O)(=O)NC2=NCN(CC(=O)O)CN2)cc1 the results were GLD-1 RNA inh inactive, MCL1-BIM inh inactive and Bcl-xL primary inactive.
For COc1cc(/C=N/NC(=O)c2ccc(CN3C(=O)c4cccc5cccc3c45)cc2)cc(OC)c1O the results were Mcl1 Bid PPI inactive, GLD-1 RNA inh inactive, Mcl1 Noxa PPI 76, MCL1-BIM inh inactive and Bcl-xL primary inactive.
